TDP1 cell CPT: growth inhibition of DT40 Tdp1-/-;hTDP1 cells with camptothecin (screen for TDP1 inhibitors); chicken DT40 Tdp1-/-;hTDP1 cells + 20 nM CPT, ATP luminescence, 48 h; Potency, µM (doses to about 46.2 µM), actives largely listed as inhibitors; actives 12% (n = 420,000); further: nearly all actives have a fitted effect of over 55% in size
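Chicken DT40 Tdp1-/- cells complemented with human TDP1, 400 cells/well, exposed to compounds plus 20 nM camptothecin for at least 48 h at 37 C; viability read as ATP content by CellTiter-Glo luminescence.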
TDP1 cell noCPT: qHTS for Inhibitors of human tyrosyl-DNA phosphodiesterase 1 (TDP1): qHTS in cells in absence of CPT. DT40 Tdp1-/- hTDP1 cells, no CPT, ATP luminescence, 48 h. Potency, µM (titrated, usually from 46.2 µM), actives largely listed as inhibitors. actives 15% (n = 420,000); further: nearly all actives have a fitted effect of over 55% in size
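No-CPT arm: Tdp1-/-;hTDP1 DT40 cells (400/well) plus compounds, incubated ≥48 hr at 37 °C. Readout CellTiter-Glo luminescence.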
HT1080 IDH1KD tx: kills HT-1080 cells with IDH1 knockdown; HT-1080 IDH1 knockdown viability, ATP luminescence, 48 h; Potency, µM (doses to about 46.1 µM), usual class: cytotoxic; actives 2% (n = 360,000)
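HT-1080-IDH1KD cells (IDH1 knocked down), 750/well in RPMI with 5% FBS, treated with compound 48 h at 37 degrees C. Viability by CellTiter-Glo luminescence, normalised to DMSO and no-cell wells; concentration-response curves classed.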
IL1B secr inh: inflammasome signaling inhibition, IL-1 beta readout; AID 743279; THP-1 LPS/ATP IL-1B secretion, AlphaLISA, 16 h; hits give low values; activity change, % at 57.5 µM; actives 4.7% (n = 360,000); in the data active means activity change below about -50%; inconclusive means mostly about -30% to -49%
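Secreted IL-1B measured by AlphaLISA bead assay after 16 h compound exposure of THP-1 cells; compounds (final up to 57.5 uM) added 1 h before LPS (250 ng/mL) and ATP (1.25 mM) stimulation; lower signal means less secretion.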
HT1080NT lethal: kills 2HG-producing HT-1080-NT fibrosarcoma cells. HT-1080-NT fibrosarcoma viability, CellTiter-Glo ATP luminescence, 48 h. Potency, µM (series often up to 46.1 µM), usual class: cytotoxic. actives 1.6% (n = 360,000);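 further: NT is the 2HG producing partner of a matched IDH1 knockdown line; nearly all actives have a fitted effect of over 55% in size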
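Fibrosarcoma NT cells, 750 per well in 5% FBS RPMI, were exposed to compound for 48 hours. Viability: CellTiter-Glo luminescence.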
Numbers stand for hits; – = inactive; ? = inconclusive; · = no result shown; [ ] = dose if it differs, or a comment. Rows were chosen to be rich in hits. Some 19% of all compounds tested hit in one or more screens of this group. Unless noted, the call rests on the fitted dose curve; in most records, active means well fitted curve in the direction sought with a large enough effect; inconclusive means small, poorly fitted or top-dose-only effect, or another doubt; inactive means no such curve, though single readings can be large; an effect the other way counts as inactive or inconclusive.

SMILES | TDP1 cell CPT | TDP1 cell noCPT | HT1080 IDH1KD tx | IL1B secr inh | HT1080NT lethal
Cc1ccc2nc3n(c(=O)c2c1)-c1ncccc1C(=O)NC3Cc1ccccc1 (stereo not drawn) | ? | ? | – | – | –
CCCOc1ccc(C(=O)Nc2ccc(NC(=O)c3ccccc3)c(Br)c2)cc1 | 14.6µM | – | · | · | ·
COC(=O)[C@]12CCCCC=C1N(Cc1ccc(Cl)cc1Cl)C(=O)[C@H](CC(=O)NCCCN1CCCC1=O)C2 | ? | ? | – | – | –
Cc1cc(C)cc(Nc2cc(C(=O)NCCCN(C)C3CCCCC3)c3ccccc3n2)c1 | 4.61µM | 3.26µM | · | · | ·
COc1cccc(NC2=C(C#N)C(=O)NC(c3cccc(OC)c3O)S2)c1 (stereo not drawn) | – | – | – | – | –
CN(CC(=O)Nc1ccc(Cl)c(C(F)(F)F)c1)C(=O)CCNC(=O)c1ccco1 | ? | ? | – | – | –
CNc1nc(Sc2ccc(C)cc2)cc(C(F)(F)F)n1 | – | – | ? | – | –
Cc1cc(OCCOCCNCc2ccccc2)ccc1C(C)C | 18.4µM | 11.6µM | – | -63.2 | –
CCCc1cc(=O)[nH]c(SCc2nc(-c3ccc(OCC)cc3)no2)n1 | – | – | · | · | ·
CC(O)(c1cccc(F)c1)c1nc(-c2cccc3cccnc23)cs1 (stereo not drawn) | ? | 26µM | ? | – | ?
Cc1ccc(-c2nc3ncccc3o2)cc1NC(=O)c1ccc(-c2ccc(Cl)cc2)o1 | – | – | · | · | ·
COC(=O)c1sccc1S(=O)(=O)N(CC(=O)Nc1cc(C)ccc1C)c1ccc(C)c(C)c1 | 20.6µM | 20.6µM | · | · | ·
Cc1ccc(C)c(NC2=C(c3ccc(C(F)(F)F)cc3)C(=O)c3ccccc32)c1 | 5.8µM | 5.8µM | · | · | ·
O=C1NCCN(CC2CCN(CCc3ccc(Cl)c(Cl)c3)CC2)C1=O | – | – | – | – | –
Cc1nn(Cc2cccc(F)c2)c(C)c1NC(=O)c1ccc(COc2ccccc2Cl)cc1 | 14.6µM | ? | ? | – | 2µM
CSc1ccccc1C(=O)Nc1cc2c(cc1C(=O)O)OCCCO2 | – | – | – | – | –
COc1cc([C@H]2c3[nH]c4ccccc4c3C[C@H]3C(=O)N4[C@@H](c5cc(OC)c(OC)c(OC)c5)c5[nH]c6ccccc6c5C[C@H]4C(=O)N23)cc(OC)c1OC | 4.6µM | 2.9µM | 15µM | – | 12µM
Cc1ccc(S(=O)(=O)Nc2ccc(N=Nc3ccc(O)cc3)cc2)cc1 | – | – | – | – | –
Cc1cc(NC(=O)c2ccco2)cc(-c2nc3cc(Cl)ccc3o2)c1O | 18.4µM | 11.6µM | · | · | ·
Cc1cccc(N(CC(=O)Nc2ccc(Br)cc2)S(C)(=O)=O)c1C | ? | 20.6µM | · | · | ·
Cc1ccc(C)n1-c1nnc(N2CCCC(C(=O)NCc3cccc(F)c3)C2)s1 (stereo not drawn) | ? | – | · | · | ·
COc1cc(C2C3=C(CCCC3=O)Nc3[nH]n(-c4ccccc4)c(=O)c32)ccc1OC(C)=O (stereo not drawn) | – | – | – | – | –
CCn1nc(C)c(NC(=O)Nc2cccc(Cl)c2Cl)c1C | – | – | – | – | –
CC(C)c1cccc(-c2ccc3c(c2)S(=O)(=O)c2cccc(C(=O)NCc4ccccc4Cl)c2C3=O)c1 | 2.59µM | 6.51µM | – | – | –
CC(O)(c1cccc(F)c1)c1nc(-c2cccc(C(F)(F)F)c2)cs1 (stereo not drawn) | 29µM | ? | ? | – | 21µM
SMILES | TDP1 cell CPT | TDP1 cell noCPT | HT1080 IDH1KD tx | IL1B secr inh | HT1080NT lethal
Oc1ccc(-c2cn3ccccc3n2)cc1O | 25.9µM | 13µM | – | – | –
Cc1onc(-c2ccccc2Cl)c1C(=O)N(C)Cc1ccccc1 | ? | ? | – | – | –
Cc1ccc(S(=O)(=O)N2CCN(C(=O)[C@H](Cc3ccccc3)NC(=O)c3ccco3)CC2)cc1 | ? | ? | – | – | –
COCCCNC(=S)N1CCN(c2ccc([N+](=O)[O-])cc2)CC1 | 16µM | 8.2µM | – | – | –
Cc1ccccc1-c1cnc(C(O)c2ccc(Cl)cc2)[nH]1 (stereo not drawn) | ? | ? | – | – | –
C=CCn1c(C(C)n2c(-c3cnccn3)nc3ccccc32)nc2ccccc21 (stereo not drawn) | ? | ? | – | – | –
COCOCCn1cc(CN2CCS(=O)(=O)N(Cc3ccc(-c4cccc(N(C)C)c4)cc3)C(C(C)C)C2=O)nn1 (stereo not drawn) | 14.6µM | 20.6µM | – | – | –
Cn1c(=O)c2c(nc(NCC3CCCC(CN)C3)n2Cc2ccc(Cl)cc2Cl)n(C)c1=O (stereo not drawn) | 4.6µM | 5.8µM | – | – | ?
COc1cccc(NC(=O)Cn2c(=O)ccc3cc(S(=O)(=O)N4CCC(C)CC4)ccc32)c1 | 18.4µM | 16.4µM | · | · | ·
O=C(COCc1cc(-c2ccc3c(c2)OCO3)on1)N1CCN(c2ccc(F)cc2)CC1 | – | ? | – | – | –
NC(=O)CSc1nnc(Cc2cccs2)n1C1CCCCC1 | – | – | – | – | –
COc1ccc(NC(=O)Cc2c(F)cccc2Cl)cc1 | – | – | – | – | –
CC(=O)Nc1ccc(S(=O)(=O)Oc2cccc(N3C(=O)C4CC=CCC4C3=O)c2)cc1 (stereo not drawn) | ? | 20.6µM | – | – | –
O=C(/C=C1\NC2(CCCC2)Cc2ccccc21)C(=O)N/N=C/c1ccc(O)c(O)c1 | 5.8µM | 4.61µM | ? | ? | ?
Cc1ccc(C(=O)OCN2C(=O)c3ccccc3C2=O)cc1S(=O)(=O)N1CCOCC1 | – | – | – | – | –
CCn1c(Oc2ccccc2)nc2c1c(=O)n(C)c(=O)n2C | ? | – | – | – | –
COc1ccc(/C=C/C(=O)NC2=NCCS2)cc1OC | – | ? | – | – | –
COc1ccc(C(CNC(=O)c2oc3ccccc3c2C)N2CCCCC2)cc1 (stereo not drawn) | 16.4µM | 23.1µM | · | · | ·
Cc1ccc2[nH]c3c(Cl)ncnc3c2c1 | – | – | ? | · | ?
CC1CCCN(S(=O)(=O)c2ccc(C(=O)Nc3nnc(-c4ccco4)o3)cc2)C1 (stereo not drawn) | 8.2µM | 7.31µM | – | – | –
COc1cccc2sc(Nc3nnc(-c4ccc(F)cc4)o3)nc12 | 5.8µM | 5.8µM | – | – | –
CC(=O)Nc1ccc(NC(=O)c2ccc(-n3c(C)ccc3C)cc2)cc1 | ? | 16µM | – | -68 | –
CCn1c(-c2ccccc2Cl)nn(CC(=O)Nc2cc(Cl)ccc2Cl)c1=S | – | ? | – | – | –
CCCC1COC(Cn2cncn2)(c2ccc(C)cc2)O1 (stereo not drawn) | 23µM | 11µM | – | – | –
CS(=O)(=O)N1CCC(Oc2ccccc2C(=O)N2CCC[C@H]2CO)CC1 | – | – | – | – | –

High-throughput results: PubChem BioAssay, National Center for Advancing Translational Sciences (NCATS)
